For 15 compounds, composite z-score and z-score results are on record in PubChem BioAssay.

Test [1] can be described thus: binders of probe aFSTL3 on microarray, primary screen, stem cell growth factor project, biochemical, small-molecule microarray, fluorescence 635/667 (AID 1064).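 Further: measures binding of the biotinylated anti-FSTL3 antibody to printed compounds.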 As to conditions: higher = more signal.
Test [2] can be described thus: binders from COS7 lysate, DM2A8 probe, primary screen, torsin A project, cell lysate, small-molecule microarray, fluorescence 635/667 (AID 1065). Particulars: higher = more signal, COS7 lysate expressing mutant human TOR1A.
Test [3] can be described thus: binders of probe aFGF2 on microarray, primary screen, stem cell growth factor project, biochemical, small-molecule microarray, fluorescence 635/667 (AID 1067).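 Further: measures binding of biotinylated aFGF2 protein to printed compounds on slides; z-score merges feature fluorescence and signal-to-noise across triplicate slides.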 As to conditions: higher = more signal.
The nature of test [4]: binders of probe aFGF10 on microarray, primary screen, stem cell growth factor project, biochemical, small-molecule microarray, fluorescence 635/667 (AID 1071).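 Further: score merges 667 nm spot intensity and signal to noise from triplicate slides.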 As to conditions: higher = more signal.
Test [5] addresses Neurogenic locus notch homolog protein 2 (Homo sapiens) (UniProt Q04721). The test is described as follows: Notch2 binders on small-molecule microarrays, primary screen, biochemical, small-molecule microarray, 635 nm fluorescence, stem cell growth factors (AID 1073). Particulars: Notch2 binding, higher = more signal.
The target of test [6] is Pro-neuregulin-1, membrane-bound isoform (Homo sapiens) (UniProt Q02297). In words: NRG1 binders on small-molecule microarrays, primary screen, psychiatric disease protein project, biochemical, small-molecule microarray, fluorescence 635/667 (AID 1075).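 Further: score combines 667 nm spot fluorescence with signal to noise.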 As to conditions: NRG1 binding, 635 nm fluorescence, higher = more signal.
Chain of Pro-neuregulin-1, membrane-bound isoform (Homo sapiens) (Q02297 whole entry, looked up, the tested form may be a part, canonical isoform): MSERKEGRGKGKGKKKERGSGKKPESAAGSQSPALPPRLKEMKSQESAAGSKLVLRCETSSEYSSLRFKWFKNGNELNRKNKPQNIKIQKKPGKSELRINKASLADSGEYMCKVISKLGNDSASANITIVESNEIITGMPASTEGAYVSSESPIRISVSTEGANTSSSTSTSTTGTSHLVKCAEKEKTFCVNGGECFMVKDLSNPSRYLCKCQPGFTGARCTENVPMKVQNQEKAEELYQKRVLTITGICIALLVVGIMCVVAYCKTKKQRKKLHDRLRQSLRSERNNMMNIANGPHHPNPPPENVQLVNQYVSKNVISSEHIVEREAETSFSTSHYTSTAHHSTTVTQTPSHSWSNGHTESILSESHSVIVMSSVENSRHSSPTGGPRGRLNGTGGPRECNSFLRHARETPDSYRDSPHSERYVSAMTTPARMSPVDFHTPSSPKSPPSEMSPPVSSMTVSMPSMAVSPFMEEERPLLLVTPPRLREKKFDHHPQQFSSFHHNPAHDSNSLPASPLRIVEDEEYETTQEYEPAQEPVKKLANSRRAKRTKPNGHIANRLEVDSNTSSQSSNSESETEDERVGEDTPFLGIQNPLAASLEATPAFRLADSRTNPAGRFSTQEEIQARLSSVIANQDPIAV
Test [7] deals with Neuregulin-1 EGF-like domain. In words: binders of neuregulin-1 EGF-like domain, primary screen, biochemical, small-molecule microarray, 635 nm fluorescence (AID 1081).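 Further: binding of the protein to compounds printed on small-molecule microarray slides.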 As to conditions: small-molecule microarray binding, higher = more signal.
Test [8] can be described thus: FRG1 promoter luciferase signal modulators, primary screen, FRG1 inhibition for FSHD, cell-based, C2C12 myotubes, firefly/Renilla luciferase, luminescence (AID 1084). Particulars: higher = more signal, called active from +8 up or from −8 down.
A short description of test [9]: binders of probe aFST on microarray, primary screen, stem cell growth factor project, biochemical, small-molecule microarray, fluorescence 635/667 (AID 1086).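 Further: score merges 667 nm fluorescence with signal-to-noise of each printed compound spot.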 As to conditions: higher = more signal.
Test [10] can be described thus: binders of probe aHhip on microarray, primary screen, stem cell growth factor project, biochemical, small-molecule microarray, fluorescence 635/667 (AID 1087).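 Further: score merges spot fluorescence at 667nm with spot signal to noise ratio.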 As to conditions: higher = more signal.

Activity calls are given as the source filed them.

Chain of Neurogenic locus notch homolog protein 2 (Homo sapiens) (Q04721 whole entry, looked up, canonical isoform): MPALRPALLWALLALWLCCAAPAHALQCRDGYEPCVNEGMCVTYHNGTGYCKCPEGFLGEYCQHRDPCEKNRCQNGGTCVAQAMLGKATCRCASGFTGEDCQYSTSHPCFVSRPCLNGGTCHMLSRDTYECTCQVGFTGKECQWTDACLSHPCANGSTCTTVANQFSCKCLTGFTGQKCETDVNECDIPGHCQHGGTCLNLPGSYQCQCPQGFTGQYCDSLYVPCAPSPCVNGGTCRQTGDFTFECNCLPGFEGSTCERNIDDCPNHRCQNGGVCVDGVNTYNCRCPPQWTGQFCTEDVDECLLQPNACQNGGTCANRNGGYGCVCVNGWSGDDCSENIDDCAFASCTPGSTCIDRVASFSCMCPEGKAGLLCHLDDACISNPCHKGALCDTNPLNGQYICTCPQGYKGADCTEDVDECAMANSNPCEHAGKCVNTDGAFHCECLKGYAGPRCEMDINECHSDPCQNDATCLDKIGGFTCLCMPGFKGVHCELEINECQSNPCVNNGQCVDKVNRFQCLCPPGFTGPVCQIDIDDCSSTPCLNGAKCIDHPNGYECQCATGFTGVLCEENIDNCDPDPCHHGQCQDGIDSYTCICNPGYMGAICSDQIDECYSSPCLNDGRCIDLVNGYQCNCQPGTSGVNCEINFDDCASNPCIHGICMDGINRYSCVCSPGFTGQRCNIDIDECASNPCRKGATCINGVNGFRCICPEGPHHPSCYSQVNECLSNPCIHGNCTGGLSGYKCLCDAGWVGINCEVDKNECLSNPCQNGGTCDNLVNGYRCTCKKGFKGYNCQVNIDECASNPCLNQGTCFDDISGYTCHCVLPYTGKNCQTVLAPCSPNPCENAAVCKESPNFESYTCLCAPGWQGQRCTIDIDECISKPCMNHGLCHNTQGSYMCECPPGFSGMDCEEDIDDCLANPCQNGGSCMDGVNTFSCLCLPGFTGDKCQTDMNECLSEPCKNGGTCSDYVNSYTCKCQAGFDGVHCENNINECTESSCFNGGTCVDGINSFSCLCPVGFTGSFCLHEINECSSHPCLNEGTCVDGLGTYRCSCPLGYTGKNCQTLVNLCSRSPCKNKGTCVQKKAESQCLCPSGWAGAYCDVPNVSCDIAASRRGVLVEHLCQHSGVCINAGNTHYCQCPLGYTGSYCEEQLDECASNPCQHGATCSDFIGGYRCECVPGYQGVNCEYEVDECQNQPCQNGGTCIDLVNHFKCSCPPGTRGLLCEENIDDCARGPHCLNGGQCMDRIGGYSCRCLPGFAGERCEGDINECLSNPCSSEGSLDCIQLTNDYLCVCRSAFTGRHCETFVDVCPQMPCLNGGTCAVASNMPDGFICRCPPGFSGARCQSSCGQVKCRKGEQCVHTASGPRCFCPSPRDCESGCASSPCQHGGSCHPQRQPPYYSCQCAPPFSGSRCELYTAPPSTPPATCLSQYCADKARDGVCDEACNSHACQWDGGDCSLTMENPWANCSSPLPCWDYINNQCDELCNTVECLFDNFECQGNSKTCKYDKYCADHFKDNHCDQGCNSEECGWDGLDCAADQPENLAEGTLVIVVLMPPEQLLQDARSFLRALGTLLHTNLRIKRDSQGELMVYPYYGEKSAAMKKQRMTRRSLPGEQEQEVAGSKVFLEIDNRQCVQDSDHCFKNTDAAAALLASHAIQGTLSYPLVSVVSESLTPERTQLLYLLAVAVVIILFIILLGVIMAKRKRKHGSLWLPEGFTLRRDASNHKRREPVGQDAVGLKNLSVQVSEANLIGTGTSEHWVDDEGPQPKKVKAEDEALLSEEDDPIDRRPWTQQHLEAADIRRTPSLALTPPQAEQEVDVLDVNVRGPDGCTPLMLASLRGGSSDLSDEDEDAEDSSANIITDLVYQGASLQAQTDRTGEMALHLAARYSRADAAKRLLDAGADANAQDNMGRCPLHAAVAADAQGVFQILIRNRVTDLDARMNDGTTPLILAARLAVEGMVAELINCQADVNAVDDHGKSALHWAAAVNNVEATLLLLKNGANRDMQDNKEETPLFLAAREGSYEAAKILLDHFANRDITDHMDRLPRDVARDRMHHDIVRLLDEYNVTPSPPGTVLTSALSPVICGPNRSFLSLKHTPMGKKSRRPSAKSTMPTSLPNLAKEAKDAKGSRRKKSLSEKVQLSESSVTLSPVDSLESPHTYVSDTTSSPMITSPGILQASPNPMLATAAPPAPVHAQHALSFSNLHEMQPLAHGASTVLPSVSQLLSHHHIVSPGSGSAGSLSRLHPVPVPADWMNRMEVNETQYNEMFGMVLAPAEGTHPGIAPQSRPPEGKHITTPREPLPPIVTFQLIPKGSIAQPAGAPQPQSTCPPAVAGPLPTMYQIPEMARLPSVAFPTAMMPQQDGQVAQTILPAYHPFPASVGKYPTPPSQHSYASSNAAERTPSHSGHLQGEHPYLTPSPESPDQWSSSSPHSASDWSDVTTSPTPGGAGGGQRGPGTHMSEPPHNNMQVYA

For the compound `O=C(N1CCOCC1)[C@]1(CCS(=O)(=O)c2ccccc2)N=C(c2ccc(OCCCO)cc2)O[C@@H]1c1ccccc1`, the composite z-score in test [1] was 0.217; in test [2] it was 2.19; in test [3] it was -0.0667; in test [4], 0.479; in test [5], 1.22; in [6], 1.94. Besides, the results for the composite z-score in test [7], in [9] and in test [10] were 1.3, 1.31 and -0.0994, respectively. The z-score in [8] was -1.49 (inactive).
With `C=CCNC(=O)[C@H]1[C@@H]2C(=O)O[C@@H](c3ccccc3)[C@@H](c3ccccc3)N2[C@@H](c2ccc(O)cc2)[C@]12C(=O)N(C(=O)OCCOC)c1ccc(C#Cc3ccc(OC)cc3)cc12`, the composite z-score in [1] came to 0.165; in [2], 0.383; in test [3], 0.0106; in test [4], 0.978; in test [5] it was 0.759; in [6], 0.788. Moreover, the composite z-score in [7] was 0.995; in [9], 0.307; in [10], -0.0672. Further, the z-score in [8] is 0.75 (inactive).
Turning to `O=C(CS)NCCCCCCNC(=O)[C@H]1C[C@H]2C(=O)NCC(=O)N2[C@H]1c1cccc(OCCO)c1`, the composite z-score in test [1] was -0.0511; in test [2], 0.0436; in test [3] it was -0.0488; in test [4] it was 0.22; in test [5] it was 0.166; in test [6], 1.36. The composite z-score in test [7] was 1.36; in test [9], 0.0909; in test [10], 0.0024. Further, the z-score in test [8] was 0.525 (inactive).
As to `COC(=O)[C@H](Cc1ccccc1)N1CC(C)(OC)O[C@@H](Cc2ccccc2)[C@H]1/C=C/C1CC1` (stereo not given in full), the composite z-score is 0.016 in test [1]; 0.12 in test [2]; -0.073 in test [3]; -0.194 in test [4]; 0.144 in [5]; 0.0246 in [6]. Besides, the figures for the composite z-score in [7], in test [9] and in test [10] were 0.484, -0.205 and -0.331, respectively. In [8], the z-score was -0.218 (inactive).
With `COC(=O)C(CC#Cc1ccc2c(c1)[C@]1(C(=O)N2)[C@H](c2ccc(OCCO)cc2)N2[C@H](c3ccccc3)[C@H](c3ccccc3)OC(=O)[C@H]2[C@@H]1C(N)=O)C(=O)OC`, the composite z-score stood at 0.0757 in test [1]; 0.268 in test [2]; 0.187 in test [3]; 0.489 in test [4]; 0.0619 in test [5]; 1.26 in [6]. Moreover, the composite z-score in test [7] was 1.17; in test [9], -0.0778; in test [10], 0.0826. The z-score in [8] was 2.1 (inactive).
For `COCCOC(=O)N1C(=O)[C@@]2(c3cc(C#CC4=CCCCC4)ccc31)[C@H](c1ccc(O)cc1)N1[C@H](c3ccccc3)[C@H](c3ccccc3)OC(=O)[C@H]1[C@@H]2C(=O)N1CCc2cc(OC)c(OC)cc2C1`, the composite z-score in test [1] was -0.253; in [2], -0.252; in test [3] it was -0.0824; in [4], 0.142; in test [5], 0.454; in [6], 0.554. In addition, the composite z-score in test [7] was 1.11; in [9] it was 0.0477; in test [10], -0.0296. Besides, the z-score in test [8] was 0.237 (inactive).
Turning to `CCOC(=O)C1=CCC(c2ccncc2)N(S(=O)(=O)c2ccc(C)cc2)C1` (stereo not given), the composite z-score in test [1] is -0.149; in test [2] it was -0.128; in test [3], -0.0459; in [4] it was 1.03; in test [5], 1.32; in test [6], 2.03. Besides, the composite z-score in test [7] was 1.21; in test [9], 0.981; in test [10], -0.0735. Also, the z-score in [8] is -1.41 (inactive).
Consider `CN1C(=O)C2C=CC(C(O)c3cccs3)N(N(c3ccccc3)c3ccccc3)C2C1=O` (stereo not given), for which the composite z-score in [1] is -0.128; in test [2] it was -0.493; in test [3], 0.0472; in test [4], 0.272; in test [5], 1.1; in test [6] it was 1.19. The composite z-score in [7] was 1.21; in test [9], 0.379; in test [10] it was -0.0645. Further, in test [8], the z-score is -0.179 (inactive).
As to `CN1C(=O)C2C(C1=O)C1C=C(CCCO)C2C(C2CC2)N1C` (stereo not given), the composite z-score in test [1] is 0.227; in test [2], -0.144; in [3], 0.078; in test [4], 0.333; in test [5], 0.196; in [6], 0.496. Besides, the composite z-score is 0.625 in test [7], -0.196 in test [9] and -0.385 in test [10]. The z-score in test [8] was -0.818 (inactive).
`C=C[C@H](OC)[C@@H](O)c1ccc(OC)c(O)c1`: the composite z-score in [1] is 0.694; in test [2] it was -1.02; in test [3] it was -0.137; in test [4], -0.248; in test [5], -1.34; in test [6], -0.967. Also, the composite z-score in [7] is -0.673; in test [9], -1; in [10], 0.107. The z-score in [8] is 0.0137 (inactive).
On to `C=C(COC)/C(=C/C[C@@H](OC(C)=O)c1cccc(OCCO)c1)c1cnc2ccccc2c1`, for which the composite z-score in test [1] was 0.305; in test [2], -0.116; in [3], -0.076; in test [4], 0.826; in test [5], 1.63; in [6] it was 0.679. In addition, the values for the composite z-score in test [7], in test [9] and in test [10] were 1.18, 0.134 and -0.214, respectively. For the same compound, the z-score in [8] was 3.42 (inactive).
Regarding `O=C(NCCN1CCOCC1)[C@@H]1c2ccccc2C(=O)N(CC23CC4CC(CC(C4)C2)C3)[C@H]1c1ccc(CO)cc1`, the composite z-score in test [1] is -0.203; in test [2] it was 0.336; in [3] it was 0.0458; in test [4], 0.734; in test [5], 1.64; in test [6], 1.78. For the same compound, the composite z-score in test [7] is 1.39; in test [9] it was 0.742; in test [10] it was 0.0373. Further, the z-score in [8] is -2.37 (inactive).
On to `C[N+](C)(C)CCCC[C@@H]1NC(=O)[C@H]2C[C@@H](C(=O)O)[C@@H](c3ccc(O)cc3)N2C1=O`, for which the composite z-score in [1] is 0.348; in [2], 0.211; in test [3] it was -0.133; in test [4], -0.0114; in [5], 0.288; in [6], 0.45. For the same compound, the composite z-score is 1.3 in test [7], -0.166 in [9] and -0.199 in test [10]. For the same compound, in test [8], the z-score is 4.06 (inactive).
As to `COCCOC(=O)N1C(=O)[C@@]2(c3cc(C#CCNC(N)=O)ccc31)[C@H](c1ccccc1OCCO)N1[C@H](c3ccccc3)[C@H](c3ccccc3)OC(=O)[C@H]1[C@@H]2C(=O)N1CCCCCCC1`, the composite z-score in [1] is 1.63; in [2], 0.646; in test [3] it was 0.0495; in test [4], 0.57; in test [5], 0.725; in test [6], 0.665. Moreover, the composite z-score in test [7] came to 1.1; in test [9] it was 1.29; in test [10] it was 1. For the same compound, in test [8], the z-score was 0.515 (inactive).
For `[N-]=[N+]=NCc1ccccc1[C@H]1OC(c2ccc(OCCCO)cc2)=N[C@@]1(Cc1ccccc1N=[N+]=[N-])C(=O)O`, the composite z-score in [1] is 0.377; in [2] it was 1.08; in [3] it was 0.0997; in test [4], 0.503; in test [5], 1.37; in test [6] it was 1.21. For the same compound, the values for the composite z-score in test [7], in test [9] and in [10] were 1.24, 0.632 and 0.0623, respectively. The z-score in [8] was 4.15 (inactive).
